Sampled rows, rich in hits. Any-hit rate of the full collection: about 5.7%.
KB-3-1 tox: KB-3-1 parental cell cytotoxicity | KB-3-1 viability, CellTiter-Glo ATP luminescence, 72 h | hit rate 1.4% among 400,000 | AID 1347075 | Potency, µM (top dose mostly 46.1 µM), most hits filed as cytotoxic; note: nearly all actives have a fitted effect of over 60% in size
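Viability of parental KB-3-1 cells, measured by CellTiter-Glo luminescence, followed a 72 h incubation at 37 °C with pinned compounds in phenol-red-free DMEM containing 10% FBS.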
HT1080 IDH1KD tx: kills HT-1080 cells with IDH1 knockdown. hit rate 2% among 360,000. HT-1080 IDH1 knockdown viability, ATP luminescence, 48 h. Potency, µM (titrated, usually from 46.1 µM), for the others: top-dose activity, negative = toxicity, usual class: cytotoxic;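 note: 0% = DMSO wells and -100% = cell-free medium wells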
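HT-1080-IDH1KD cells (IDH1 knocked down), 750/well in RPMI with 5% FBS, treated with compound 48 h at 37 degrees C. Viability by CellTiter-Glo luminescence, normalised to DMSO and no-cell wells; concentration-response curves classed.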
HT1080NT lethal: kills 2HG-producing HT-1080-NT fibrosarcoma cells | HT-1080-NT fibrosarcoma viability, CellTiter-Glo ATP luminescence, 48 h | hit rate 1.6% among 360,000 | Potency, µM (top dose mostly 46.1 µM), for the others: at the top dose activity, negative = less viability, most hits filed as cytotoxic;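 note: NT is the 2HG producing partner of a matched IDH1 knockdown line; 0% = DMSO-treated cells and -100% = media-only wells without cells; nearly all actives have a fitted effect of over 55% in size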
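Toxicity toward the 2HG-producing NT line was scored as %Activity, normalised to DMSO and no-cell wells, from CellTiter-Glo luminescence after 48 hours' treatment.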
KB-V1 cytotox: KB-V1 MDR subline cytotoxicity. hit rate 3.4% among 400,000. KB-V1 MDR cells viability, CellTiter-Glo, 72 h. Potency, µM (series often up to 46.1 µM), usual class: cytotoxic. AID 1347076; note: nearly all actives have a fitted effect of over 60% in size
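KB-V1 MDR subline cells in DMEM (phenol-red free, 10% FBS) exposed to compounds in qHTS concentration series for 72 h at 37 degrees C. Viability read by CellTiter-Glo luminescence; concentration-effect curves fitted after normalization and correction.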
* marks the source's active call; other numbers are inactive results; i = inactive; ? = inconclusive; . = no result given; ! = not active in a repeat. Calls come from the whole dose curve; as a rule, active = well fitted curve in the direction sought with a large enough effect; inconclusive = small, poorly fitted or top-dose-only effect, or another doubt; inactive = no such curve, though single readings can be large; an effect the other way counts as inactive or inconclusive. Unless noted, % is set by controls: 0 for no effect and ±100 for the full control effect; potency is the fitted concentration of half-maximal effect.

SMILES | KB-3-1 tox | HT1080 IDH1KD tx | HT1080NT lethal | KB-V1 cytotox
COc1ccc(Cn2c(CCC(=O)NCc3ccc(Cl)cc3)nc3cccnc32)cc1 | i | . | . | i
COc1cc(/C=C2/SC(=Nc3ccc(O)cc3)NC2=O)cc(OC)c1O | ? | -9% | -27% | i
CCN(C(=O)COc1ccc2ccc(=O)oc2c1)C1CCCCC1 | i | 14% | 11% | 18µM*
Cc1ccc(S(=O)(=O)Nc2ccc3c(c2)nc2n3CCN(Cc3ccccc3)C2)cc1 | i | -22% | -14% | 16µM*
CN1CCN(c2ccc([N+](=O)[O-])cc2C(=O)c2ccc(Cl)cc2)CC1 | 2.3µM* | 5.2µM* | 5.8µM* | 4.6µM*
C[C@@H](CSc1ccccc1)CN1CC[C@H](C(C)(C)C)CCC1=O | ? | 17% | 0% | 18µM*!
CCCN1CNc2c(c(=O)[nH]c(=S)n2CCc2cccc(Cl)c2Cl)C1 | . | -17% | -20% | .
Cc1ccc(C)c(Cn2c(=O)n(CCCCC(=O)NCc3ccc4c(c3)OCO4)c(=O)c3ccccc32)c1 | i | . | . | i
CC(=Nc1ccccc1)C1=C(O)C(Cc2ccc(O)cc2)NC1=O (stereo not drawn) | 0.21µM* | ? | 0.58µM* | ?
CCOC(=O)c1ccc(NC(=O)Nc2ccc(Cl)cn2)cc1 | i | 20% | 28% | i
COc1cccc(C2CC(=O)Nc3cc(C)c(C)cc32)c1 (stereo not drawn) | ? | -25% | ? | 21µM*
Cc1ccc(Cc2c(-c3ccc(C)cc3)nc3ccc(Br)cn23)cc1 | i | -29% | ? | i
CCOC(=O)c1ccc(N2C(=O)c3[nH]nc(-c4ccc(C)cc4)c3C2c2ccc(O)cc2)cc1 (stereo not drawn) | ? | . | . | i
CCn1c(=O)c([N+](=O)[O-])c(NCCN(C)C)c2ccccc21 | i | -1% | 8% | i
CC1CC(C)CN(C(C)C(=O)Nc2cc(S(=O)(=O)N3CCCCC3)ccc2Cl)C1 (stereo not drawn) | i | -2% | -5% | i
CC(=O)OCCN(C)c1cc(SC(C)C)c2nonc2c1[N+](=O)[O-] | i | ? | ? | i
CC(C)CCNC(=O)c1ccc(Cn2c(SCC(N)=O)nc3ccccc3c2=O)cc1 | i | . | . | i
Nc1c(Br)cc(C=O)cc1Br | i | . | . | i
CCNC(=O)OCC(CC)NC(=O)OCC(C)C (stereo not drawn) | i | 13% | 10% | i
CCc1cc(C(c2ccncc2)N2CCN(C)CC2)c(NC(=O)c2ccccc2)s1 (stereo not drawn) | i | 0% | -1% | 21µM*
COc1ccccc1Cc1c(-c2ccco2)nc2c(C)cc(Br)cn12 | ? | 3.7µM* | 3.3µM* | ?
N/C(=N/OC(=O)c1ccccc1Cl)c1ncc([N+](=O)[O-])s1 | 23µM* | 18µM* | 29µM* | ?
CN(C)c1ccc(CC(=O)N2CCCC(c3cc(C(=O)Nc4ccc(F)c(Cl)c4)no3)C2)cc1 (stereo not drawn) | ? | ? | -25% | 21µM*
CC(=O)c1cccc(NC(=O)Nc2nnc(N3CCCC3)s2)c1 | i | . | . | ?
CC1CC(C)CN(C(=O)C2CCN(C(=O)Nc3ccccc3)CC2)C1 (stereo not drawn) | i | -6% | -11% | 21µM*
SMILES | KB-3-1 tox | HT1080 IDH1KD tx | HT1080NT lethal | KB-V1 cytotox
Cc1cccc(N2CCN(C(=O)CC(NC(=O)c3ccccc3)c3ccccc3)CC2C)c1 (stereo not drawn) | ? | 9% | 0% | 3.7µM*
COc1ccccc1OCCSc1nc2ccccc2n1CC(=O)N1CCOCC1 | i | . | . | i
Cc1ccc2c(/C=C/c3ccc(N(C)C)cc3)c(C)cnc2c1 | ? | . | . | i
CCc1ccc(NC(=O)N(CCN2CCOCC2)Cc2ccc3c(c2)CCCN3CC)cc1 | i | ? | -8% | 21µM*
COc1ccc(NC(=O)CSc2nc3nc(C)c(Cc4ccccc4)c(C)n3n2)cc1OC | i | . | . | i
COc1cccc(CN(C)C(=O)c2[nH]c(C)c(C(C)=O)c2C)c1OC | 7.3µM* | -25% | -15% | 18µM*
COc1ccc(C)cc1NS(=O)(=O)c1ccc2oc(=O)c3ncn(C)c3c2c1 | i | . | . | ?
Cc1cccc(-c2nc(SCC(=O)N3CCc4ccccc43)c3c(=O)n(C)c(=O)n(C)c3n2)c1 | i | . | . | i
COc1cccc(/C=C/c2nc(C#N)c(NC3CCCCC3)o2)c1 | i | . | . | i
COc1ccc(/C=C/C(=O)N2CCCc3ccccc32)cc1 | i | 15% | 16% | 13µM*
Cc1ccc2nc(N(CCCN(C)C)C(=O)c3ccc4c(c3)CCCC4)sc2c1 | ? | ? | -29% | 4.1µM*
O=C(N/N=C/c1sc(N2CCOCC2)nc1-c1ccccc1)c1cccc(S(=O)(=O)N2CCCC2)c1 | 3.7µM* | ? | -4% | ?
CCOc1ccc(-c2c(C#N)c(N)nc3sc(C(=O)c4ccccc4)c(N)c23)cc1 | i | -1% | -5% | i
COc1cc2c3nnc(-c4ccc(F)cc4)c-3cn(Cc3ccc(C)cc3)c2cc1OC | ? | -14% | -1% | i
CC(=O)Nc1cccc(-c2ccnc3c2CC(C)(C(=O)Nc2cccc(Oc4ccccc4)c2)O3)c1 (stereo not drawn) | ? | ? | ? | 21µM*
Cc1ccc(N2C(=O)CN(Cc3sccc3C)C2=S)cc1C | ? | 8% | 9% | 16µM*
O=C(c1ccc2c(c1)N(Cc1ccccc1)C(=O)CS2)N1CCOCC1 | i | -5% | 6% | 15µM*
CN1C(=O)C2(NC(=O)c3ccccc3N2C)c2ccccc21 (stereo not drawn) | i | 0% | -6% | i
CCOC(=O)c1c(-c2ccc(F)cc2)csc1NC(=O)c1c(-c2ccccc2)noc1C | i | ? | 0% | ?
COc1cccc(NC(=O)CCCN2C(=O)C3CC=CCC3C2=O)c1 (stereo not drawn) | i | 10µM* | ? | ?
Cc1ccc(NC(=O)C(Cc2ccccc2)NC(=O)OCc2ccccc2)cc1C (stereo not drawn) | i | -5% | -12% | 5.8µM*
COc1ccc(C(NC(=O)C2CCN(Cc3ccc(Oc4ccccc4)cc3)CC2)c2ccccc2C)cn1 (stereo not drawn) | i | ? | 16µM* | i
NC(c1ccccc1)c1csc(NC(=O)NCC2CCCCC2)n1 (stereo not drawn) | i | ? | ? | i
O=C(Nc1ccc(N2CCCCC2)c(S(=O)(=O)Nc2ccccc2Cl)c1)c1cccnc1 | . | -29% | 0% | .
CN(C)c1ncnc2c1C(c1ccccc1)C(C)(C)O2 (stereo not drawn) | i | 9% | 9% | 18µM*
COc1ccc(CN2CC[C@H]3C=CC[C@@H](C(=O)N4CCN(c5ccccc5)CC4)[C@H]3C2=O)cc1OC | i | . | . | i
c1ccc(C2[C@H]3CN(Cc4cccnc4)[C@H](c4ccccc4)C34CC2(c2ccccc2)C4)cc1 (stereo partly drawn) | ? | ? | ? | i
CN(Cc1cccc2cnccc12)C(=O)CCc1nnc(CCc2ccccc2)o1 | i | -11% | 10% | ?
CCCN(CC(=O)Nc1cc(Cl)cc(Cl)c1)CC(=O)Nc1ccc(F)c(F)c1F | i | ? | ? | 23µM*

Screening results: PubChem BioAssay, National Center for Advancing Translational Sciences (NCATS)
